In PubChem BioAssay (NCI):
About 83,000 compounds went through this panel and 20% of them were active in at least one assay; those are over-represented in the sample as a whole.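 In brief: 96-well plates, 48 h treatment, single concentration, percent growth endpoint.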 Activity calls are given as the source filed them. The calls were made as follows: active = growth percent below 10; inactive = the rest.

Key:
Experiment in all cases: NCI-60 one-dose screen, 48 h (100 = growth as untreated, 0 = no growth, -100 = all killed)
RPMI-8226 leukemia = conditions: 10 µM unless noted
OVCAR-8 ovarian = conditions: 10 µM unless noted
OVCAR-5 ovarian = conditions: 10 µM unless noted
OVCAR-4 ovarian = conditions: 10 µM unless noted
SK-OV-3 ovarian = conditions: 10 µM unless noted
IGROV1 ovarian = conditions: 10 µM unless noted
OVCAR-3 ovarian = conditions: 10 µM unless noted
HS 578T breast = conditions: 10 µM
NCI/ADR-RES ovarian = conditions: 10 µM unless noted
T-47D breast = conditions: 10 µM unless noted
BT-549 breast = conditions: 10 µM unless noted
MDA-MB-435 melanoma = conditions: 10 µM unless noted
SW-620 colon = conditions: 10 µM unless noted
MCF7 breast = conditions: 10 µM unless noted
HCT-116 colon = conditions: 10 µM unless noted
HCC-2998 colon = conditions: 10 µM unless noted
KM12 colon = conditions: 10 µM unless noted

Measured: growth

NC(=O)Nc1ccc2ncnc(Nc3cccc(O)c3)c2c1
inactive: RPMI-8226 leukemia 112% | OVCAR-8 ovarian 98.9% | OVCAR-5 ovarian 98.1% | OVCAR-4 ovarian 112% | SK-OV-3 ovarian 87.5% | IGROV1 ovarian 107% | OVCAR-3 ovarian 82.8% | HS 578T breast 105% | NCI/ADR-RES ovarian 96.7% | T-47D breast 76.6% | BT-549 breast 108% | MDA-MB-435 melanoma 101% | SW-620 colon 99.1% | MCF7 breast 97.3% | HCT-116 colon 109% | HCC-2998 colon 102% | KM12 colon 96.1%

O=c1cc(-c2ccc3c(c2)OCCO3)oc2cc(Cl)ccc12
inactive: RPMI-8226 leukemia 28.8% | OVCAR-8 ovarian 13.5% | OVCAR-5 ovarian 32.8% | HS 578T breast 41.2% | NCI/ADR-RES ovarian 38.2% | BT-549 breast 81.4% | SW-620 colon 28.6% | MCF7 breast 77.8% | HCC-2998 colon 66.2% | KM12 colon 21.3%
active: OVCAR-4 ovarian -12.5% | SK-OV-3 ovarian 2.04% | IGROV1 ovarian -9.4% | OVCAR-3 ovarian -40.2% | T-47D breast 1.86% | MDA-MB-435 melanoma 7.43% | HCT-116 colon -1.49%

COc1ccc(OC)c(Nc2nc(-c3c(C)nc4sccn34)cs2)c1
inactive: RPMI-8226 leukemia 41.9% | OVCAR-8 ovarian 74.5% | OVCAR-5 ovarian 97.9% | OVCAR-4 ovarian 78% | SK-OV-3 ovarian 103% | IGROV1 ovarian 90.8% | OVCAR-3 ovarian 94.7% | HS 578T breast 73.1% | NCI/ADR-RES ovarian 77.8% | T-47D breast 26.3% | BT-549 breast 84.8% | MDA-MB-435 melanoma 66.1% | SW-620 colon 84.2% | MCF7 breast 39.1% | HCT-116 colon 84.6% | HCC-2998 colon 91.3% | KM12 colon 69.2%

ClCc1cccc(CSc2ncnc3c2ncn3Cc2cccc(CCl)c2)c1
active: RPMI-8226 leukemia -10.6% | OVCAR-8 ovarian -16.4% | OVCAR-4 ovarian 8.74% | NCI/ADR-RES ovarian -6.49% | T-47D breast -64.7% | BT-549 breast -69.6% | MDA-MB-435 melanoma 9.56% | SW-620 colon -45.6% | HCC-2998 colon -71.7%
inactive: OVCAR-5 ovarian 116% | SK-OV-3 ovarian 65.5% | IGROV1 ovarian 14% | OVCAR-3 ovarian 28.4% | HS 578T breast 47.7% | MCF7 breast 13.3% | KM12 colon 57.9%

Cc1cc(C)c([O-])c(CN(C)CCN(C)Cc2cc(C)cc(C)c2[O-])c1.O=C([O-])c1cccc(C(=O)[O-])n1.[Ti+4]
active: RPMI-8226 leukemia -25.9% | IGROV1 ovarian 6.22% | OVCAR-3 ovarian 9.53% | HS 578T breast 0.477% | NCI/ADR-RES ovarian 7.88% | BT-549 breast -0.731% | MDA-MB-435 melanoma 6.53% | SW-620 colon -19.7% | HCT-116 colon 4.86%
inactive: OVCAR-8 ovarian 20.9% | OVCAR-5 ovarian 22.1% | OVCAR-4 ovarian 22% | SK-OV-3 ovarian 34.3% | T-47D breast 28.4% | MCF7 breast 17.1% | KM12 colon 11%

CCCCCCCCCCCC1=NC(C)(C)CN1C(C)(C)CO
active: RPMI-8226 leukemia 1.29% | MDA-MB-435 melanoma -25.2% | HCT-116 colon 8.08% | HCC-2998 colon -75.5% | KM12 colon -10.2%
inactive: OVCAR-8 ovarian 69.4% | OVCAR-5 ovarian 73.2% | OVCAR-4 ovarian 64.4% | SK-OV-3 ovarian 73.8% | IGROV1 ovarian 53.2% | OVCAR-3 ovarian 76.7% | HS 578T breast 81.2% | NCI/ADR-RES ovarian 65% | T-47D breast 45.3% | BT-549 breast 76.6% | SW-620 colon 10.8% | MCF7 breast 24.3%

Nc1cccc(S(=O)(=O)c2cccc(N)c2)c1
inactive: RPMI-8226 leukemia 110% | OVCAR-8 ovarian 113% | OVCAR-5 ovarian 99.7% | OVCAR-4 ovarian 102% | SK-OV-3 ovarian 120% | IGROV1 ovarian 114% | OVCAR-3 ovarian 113% | HS 578T breast 118% | NCI/ADR-RES ovarian 115% | T-47D breast 104% | BT-549 breast 111% | MDA-MB-435 melanoma 111% | SW-620 colon 115% | HCC-2998 colon 126% | KM12 colon 129%

CCCCCCCCCC1=NC(C)(C)CN1C(C)(C)CO
inactive: RPMI-8226 leukemia 81% | OVCAR-8 ovarian 102% | OVCAR-5 ovarian 88.3% | OVCAR-4 ovarian 117% | SK-OV-3 ovarian 124% | IGROV1 ovarian 72.1% | OVCAR-3 ovarian 86.1% | HS 578T breast 100% | NCI/ADR-RES ovarian 95.7% | T-47D breast 153% | MDA-MB-435 melanoma 110% | SW-620 colon 93.8% | MCF7 breast 95.3% | HCC-2998 colon 84.1% | KM12 colon 97.6%

CCc1oc2ccccc2c1C(=O)c1cc(I)c(O)c(I)c1
inactive: RPMI-8226 leukemia 55.2% | OVCAR-8 ovarian 56.7% | OVCAR-5 ovarian 86.5% | OVCAR-4 ovarian 71% | SK-OV-3 ovarian 105% | IGROV1 ovarian 50.5% | OVCAR-3 ovarian 13.6% | HS 578T breast 49.2% | T-47D breast 98.9% | BT-549 breast 39.3% | SW-620 colon 19.2% | MCF7 breast 33.8% | HCT-116 colon 22.3% | HCC-2998 colon 53.3% | KM12 colon 27.2%
active: NCI/ADR-RES ovarian -6% | MDA-MB-435 melanoma -25.9%

COc1ccc(-c2cnc3ccnn3c2-c2cc(OC)c(OC)c(OC)c2)cc1
inactive: RPMI-8226 leukemia 23.9% | OVCAR-8 ovarian 47% | OVCAR-5 ovarian 66.1% | OVCAR-4 ovarian 75.4% | SK-OV-3 ovarian 32% | IGROV1 ovarian 62.3% | HS 578T breast 16.7% | NCI/ADR-RES ovarian 27.4% | T-47D breast 22.2% | BT-549 breast 66.7% | SW-620 colon 16.1% | MCF7 breast 25.4% | HCC-2998 colon 80.8% | KM12 colon 16.1%
active: OVCAR-3 ovarian -37.9% | MDA-MB-435 melanoma -38.5%

Nc1ncnc2c1N=C(c1ccc(F)cc1)CC(c1sc(Cl)nc1Cl)N2 (stereo unspecified)
inactive: RPMI-8226 leukemia 76.5% | OVCAR-8 ovarian 87.4% | OVCAR-5 ovarian 99.6% | OVCAR-4 ovarian 97.9% | SK-OV-3 ovarian 95.7% | IGROV1 ovarian 93.5% | OVCAR-3 ovarian 101% | HS 578T breast 92.5% | T-47D breast 88.3% | BT-549 breast 78% | MDA-MB-435 melanoma 102% | SW-620 colon 101% | MCF7 breast 86.6% | HCT-116 colon 91.1% | HCC-2998 colon 101% | KM12 colon 105%

O=C1C=CC(=O)N1c1cccc(N2C(=O)C=CC2=O)c1
inactive: RPMI-8226 leukemia 91.7% | OVCAR-8 ovarian 106% | OVCAR-5 ovarian 102% | OVCAR-4 ovarian 98.1% | SK-OV-3 ovarian 111% | IGROV1 ovarian 111% | OVCAR-3 ovarian 66.4% | HS 578T breast 114% | NCI/ADR-RES ovarian 110% | BT-549 breast 113% | MDA-MB-435 melanoma 103% | MCF7 breast 65.9% | HCC-2998 colon 130% | KM12 colon 122%
active: SW-620 colon 4.72%

CC(C)=CCC[C@H](C)c1ccc(C)c2c1OCN(CCO)C2
inactive: RPMI-8226 leukemia 83.2% | OVCAR-8 ovarian 86.3% | OVCAR-5 ovarian 83.7% | OVCAR-4 ovarian 79% | SK-OV-3 ovarian 105% | IGROV1 ovarian 66.7% | OVCAR-3 ovarian 86.1% | HS 578T breast 75.6% | NCI/ADR-RES ovarian 73.5% | T-47D breast 70% | BT-549 breast 95.8% | MDA-MB-435 melanoma 101% | SW-620 colon 100% | MCF7 breast 83.9% | HCT-116 colon 71.8% | HCC-2998 colon 84.4% | KM12 colon 103%

CC(=O)Nc1nonc1-c1nc2ccccc2n1Cc1ccc(C(C)(C)C)cc1
inactive: RPMI-8226 leukemia 58% | OVCAR-8 ovarian 78.4% | OVCAR-5 ovarian 93.5% | OVCAR-4 ovarian 81% | SK-OV-3 ovarian 88.9% | IGROV1 ovarian 78.7% | OVCAR-3 ovarian 71.3% | HS 578T breast 27.1% | NCI/ADR-RES ovarian 59.7% | T-47D breast 72.9% | BT-549 breast 93.2% | MDA-MB-435 melanoma 86% | MCF7 breast 58.9% | HCT-116 colon 66.9% | KM12 colon 69.3%
